{"source": "PubChem BioAssay (Tox21)", "note": "Records with an inconclusive call do not appear. A number with no mark means an inactive call. Active and inactive are the calls of the source. The call rests on the fitted dose curve; in most records, active means well fitted inhibition curve with a large enough effect in the repeat runs; inconclusive means weak or mixed curves; inactive means flat fitted curve, though single readings scatter. On the % scale 0 is the no-effect control and ±100 the full control effect."}
{"molecular_target": "Luciferin 4-monooxygenase (Photinus pyralis) (UniProt P08659)", "sequence (P08659 whole entry, looked up)": "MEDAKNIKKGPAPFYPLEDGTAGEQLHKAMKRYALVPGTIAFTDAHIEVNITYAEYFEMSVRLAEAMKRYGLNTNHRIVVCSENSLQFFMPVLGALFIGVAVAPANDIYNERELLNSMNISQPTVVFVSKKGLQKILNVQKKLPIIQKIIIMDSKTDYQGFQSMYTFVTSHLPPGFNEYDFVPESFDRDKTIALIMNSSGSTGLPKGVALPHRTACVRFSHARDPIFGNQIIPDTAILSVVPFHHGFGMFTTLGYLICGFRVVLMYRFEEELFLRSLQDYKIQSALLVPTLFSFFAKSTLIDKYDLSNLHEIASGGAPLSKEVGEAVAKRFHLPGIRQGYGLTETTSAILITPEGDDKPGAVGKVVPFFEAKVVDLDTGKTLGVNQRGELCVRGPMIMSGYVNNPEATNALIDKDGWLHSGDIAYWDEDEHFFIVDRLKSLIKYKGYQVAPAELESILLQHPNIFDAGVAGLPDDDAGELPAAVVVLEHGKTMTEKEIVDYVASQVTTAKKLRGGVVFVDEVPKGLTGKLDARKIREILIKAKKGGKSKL", "experiment": "qHTS assay to identify small molecule inhibitors of firefly luciferase (AID 1224835); further: nearly all actives have a fitted effect of over 25% in size", "conditions": "purified P. pyralis luciferase, luminescence inhibition; series mostly up to 52.9 µM; activity change, negative = inhibition: at the top concentration", "text": "U.S. Tox21 Program National Center for Advancing Translational Sciences [NCATS] NIH Chemical Genomics Center [NCGC] U.S. Environmental Protection Agency [EPA] National Institutes of Environmental Health Sciences [NIEHS] National Toxicology Program [NTP] U.S. Food and Drug Administration [FDA] Tox21 Assay Overview: Firefly (Photinus pyralis) luciferase is one of the most commonly used transcriptional reporters. Firefly luciferase reporter-gene assays are generally considered one of the most sensitive assay types (Wood, 1995; Wood, 1998). However, it was initially observed, in 1991, by Thompson et al., that compounds that resemble the substrates of firefly luciferase (FLuc) can act as competitive inhibitors of the enzyme, and that these compounds, upon interaction with luciferase in the cell, can actually stabilize the protein and increase its half-life. Previous profiling work by other groups to determine the prevalence of compounds that affect FLuc enzymatic activity (PubChem AID 411) identified that ~3% of the MLSMR library (then at ~72K) inhibited FLuc. […] Thus the Tox21 10K library is profiled for activity against FLuc using a biochemical assay of purified FLuc and KM concentrations of FLuc substrates (D-luciferin and ATP).\nThese assay plates were then treated with 23nL of compound or DMSO using a Kalypsys pin tool, which allows for delivery of a 6-point interplate titration of each compound to the assay plate (quantitative HTS.) 1 uL of firefly luciferase mix (containing 50 mM Tris acetate, pH 7.6, 0.04 uM P. pyralis luciferase, 0.01% Tween, 0.05% BSA and dH2O) was then delivered by FRD to each well. Luciferase activity was then measured using a ViewLux CCD imager."}
{"smiles": "C[C@@H](CN(C)C)CN1c2ccccc2Sc2ccccc21", "activity change, negative = inhibition": "-0.242%"}
{"smiles": "O=c1[nH]ncc2ccccc12", "activity change, negative = inhibition": "-0.344% [at 115 µM]"}
{"smiles": "CO[C@]1(NC(=O)CSC(F)F)C(=O)N2C(C(=O)O)=C(CSc3nnnn3CCO)CO[C@H]21", "activity change, negative = inhibition": "-2.56%"}
{"smiles": "c1ccc(C[n+]2cccc3ccccc32)cc1", "activity change, negative = inhibition": "0.808% [at 115 µM]"}
{"smiles": "Cc1ccc(CO)cc1", "activity change, negative = inhibition": "-0.198% [at 115 µM]"}
{"smiles": "CCOC(=O)c1ccc(C#Cc2ccc3c(c2)C(C)(C)CCS3)nc1", "activity change, negative = inhibition": "-6.9%"}
{"smiles": "CC(C)COCC(CN(Cc1ccccc1)c1ccccc1)N1CCCC1", "note": "(stereo not given)", "activity change, negative = inhibition": "2.11%"}
{"smiles": "O=C(OC(=O)c1ccccc1)c1ccccc1", "activity change, negative = inhibition": "4.12% [at 115 µM]"}
{"smiles": "CC1CC(C)C(=O)C1=O", "note": "(stereo not given)", "activity change, negative = inhibition": "1.37% [at 115 µM]"}
{"smiles": "C=C(C)C(=O)OCCOCCOC(=O)C(=C)C", "activity change, negative = inhibition": "-1.09% [at 115 µM]"}
{"smiles": "CC1=C(Br)C(=O)C(Br)=C/C1=C(/c1ccccc1S(=O)(=O)O)c1cc(Br)c(O)c(Br)c1C", "Potency": "19.2 µM (active)"}
{"smiles": "CCC=CC#N", "activity change, negative = inhibition": "-0.985% [at 115 µM]"}
{"smiles": "CCCCC(CC)CN", "note": "(stereo not given)", "activity change, negative = inhibition": "13.6% [at 115 µM]"}
{"smiles": "CCOC(=O)c1ccc(I)cc1", "Potency": "50.7 µM (active)"}
{"smiles": "CC(CN(C)C)C(C)(O)Cc1ccc(Cl)cc1", "note": "(stereo not given)", "activity change, negative = inhibition": "-4.34%"}
{"smiles": "C=C/C(C)=C/C/C=C(\\C)CCC=C(C)C", "activity change, negative = inhibition": "3.35% [at 115 µM]"}
{"smiles": "C=CC(C)(CCC=C(C)C)OC(=O)CC(C)C", "note": "(stereo not given)", "activity change, negative = inhibition": "0.0633% [at 115 µM]"}
{"smiles": "COC(=O)CCS", "activity change, negative = inhibition": "-0.421% [at 115 µM]"}
{"smiles": "C[C@@H](O)[C@H]1C(=O)N2C(C(=O)O)=C([C@H]3CCCO3)S[C@H]12", "activity change, negative = inhibition": "0.255%"}
{"smiles": "CC(C)=CCC1C(=O)N(c2ccccc2)N(c2ccccc2)C1=O", "activity change, negative = inhibition": "0.828%"}
{"smiles": "Nc1ncnc2c1ncn2[C@H]1CC[C@@H](CO)O1", "activity change, negative = inhibition": "0.0787% [at 115 µM]"}
{"smiles": "Cc1cscn1", "activity change, negative = inhibition": "3.82% [at 115 µM]"}
{"smiles": "N#CCc1ccc(Cl)cc1Cl", "activity change, negative = inhibition": "-0.919% [at 115 µM]"}
{"smiles": "CCOC(=O)[C@H](CCc1ccccc1)N[C@@H](C)C(=O)N(CC(=O)O)C1Cc2ccccc2C1", "activity change, negative = inhibition": "3.91%"}
{"smiles": "CC1(C)S[C@@H]2[C@H](NC(=O)C(c3ccccc3)S(=O)(=O)O)C(=O)N2[C@H]1C(=O)O", "note": "(stereo not given in full)", "activity change, negative = inhibition": "1.7%"}
{"smiles": "COC(=O)c1nc(Cl)c(Cl)nc1N", "activity change, negative = inhibition": "-2.28%"}
{"smiles": "COC(=O)[C@H]1[C@H]2C[C@@H]3c4[nH]c5cc(OC)ccc5c4CCN3C[C@H]2C[C@@H](OC(=O)/C=C/c2ccc(O)c(OC)c2)[C@@H]1OC", "activity change, negative = inhibition": "0.371%"}
{"smiles": "CCCCCCCCCCC(=O)O", "Potency": "57.1 µM (active)"}
{"smiles": "NC1[C@H]2CN(c3nc4c(cc3F)c(=O)c(C(=O)O)cn4-c3ccc(F)cc3F)C[C@@H]12", "note": "(stereo not given in full)", "activity change, negative = inhibition": "7.17%"}
{"smiles": "CCn1cc(C(=O)O)c(=O)c2cc(F)c(N3CCNCC3)cc21", "activity change, negative = inhibition": "-1.87%"}
{"smiles": "CCCCCC[C@@H](O)C/C=C\\CCCCCCCC(=O)OCC(O)CO", "note": "(stereo not given in full)", "activity change, negative = inhibition": "1.82% [at 115 µM]"}
{"smiles": "Nc1ccc(N=Nc2ccccc2)c(N)c1", "Potency": "2.47 µM (active)"}
{"smiles": "CCCCN1CCCC1C(=O)Nc1c(C)cc(C)cc1C", "note": "(stereo not given)", "activity change, negative = inhibition": "-5.05%"}
{"smiles": "NC(=O)c1ccncc1", "activity change, negative = inhibition": "2.47% [at 115 µM]"}
{"smiles": "CN1C(=O)c2ccccc2C1=O", "activity change, negative = inhibition": "2.68% [at 115 µM]"}
{"smiles": "COc1ccc(OC(=O)N(CC(=O)O)Cc2ccc(OCCc3nc(-c4ccccc4)oc3C)cc2)cc1", "activity change, negative = inhibition": "-5.74%"}
{"smiles": "Cc1ccco1", "activity change, negative = inhibition": "0.488% [at 115 µM]"}
{"smiles": "OCCN1CCN(CCCN2c3ccccc3Sc3ccc(Cl)cc32)CC1", "activity change, negative = inhibition": "2.81%"}
{"smiles": "c1csc(SSc2cccs2)c1", "Potency": "22.4 µM (active)"}
{"smiles": "OC[C@H]1O[C@@H](n2cnc3c(=S)nc[nH]c32)[C@H](O)[C@@H]1O", "activity change, negative = inhibition": "0.0449%"}
